For some of these results: Entries with a potency or affinity are not part of this list. This is one part of the list. The source made the active and inactive calls.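 The calls were made as follows, unless noted: active = calcium signal ratio cut to more than 3 SD under the fully stimulated control mean yet still positive, in both repeats and the primary screen; inactive = the rest.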
How the values were obtained:
[1] = test system: TRPC4 beta (transient receptor potential cation channel C4), mouse; assay: activators of mouse TRPC4 channel, confirmation, cell-based, Fluo4 calcium, HEK293 TRPC4beta/mu-opioid, duplicates, 10 µM (AID 2426;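 active = fluorescence ratio normalized to control raised more than 50% in primary screen plus both repeat runs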); details: Fluo4 calcium fluorescence, at 10 µM; hits give high values
[2] = test system: transient receptor potential cation channel C4 beta (TRPC4), mouse; assay: activators of mouse TRPC4 channel, confirmation, cell-based, second round, Fluo4, HEK293 TRPC4beta/mu-opioid, 1 µM (AID 2461;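 active = primary screen active and over 50% activation in each of two duplicate runs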); details: Fluo4 calcium fluorescence, at 1 µM; hits give high values
[3] = test system: TRPC4 (transient receptor potential cation channel C4 beta), mouse; assay: positive allosteric modulators of mouse TRPC4, confirmation, cell-based, second round, Fluo-4, HEK293 TRPC4beta/mu-opioid, 1 µM (AID 2554;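 active = primary screen hit whose fluorescence ratio, in both repeats, exceeds the weak agonist control mean by 3 SD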); details: DAMGO EC20, Fluo-4 calcium flux, at 1 µM; hits give high values
[4] = test system: TRPC4 beta (transient receptor potential cation channel C4), mouse; assay: positive allosteric modulators of mouse TRPC4, confirmation, cell-based, Fluo-4, HEK293 TRPC4beta/mu-opioid (AID 2555;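 active = primary screen hit whose calcium fluorescence ratio, in both repeats, exceeds the weak agonist control mean by 3 SD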); details: DAMGO EC20, Fluo-4 calcium flux, at 10 µM; hits give high values
[5] = target: Short transient receptor potential channel 4 (Mus musculus) (UniProt Q9QUQ5); assay: inhibitors of mouse TRPC4 channel, confirmation, cell-based, Fluo4, HEK293 TRPC4beta/mu-opioid (AID 2636;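 active = calcium signal cut by more than 3 SD below the full-agonist control yet still positive, in both repeats and the earlier primary screen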); details: DAMGO, Fluo4 calcium flux, at 10 µM; hits give high values
[6] = target: Short transient receptor potential channel 4 (Mus musculus) (UniProt Q9QUQ5); assay: inhibitors of mouse TRPC4 channel, confirmation, cell-based, second round, Fluo4, HEK293 TRPC4beta/mu-opioid, 1 µM (AID 2637); details: Fluo4 calcium flux, DAMGO, at 1 µM; hits give high values
[7] = target: Short transient receptor potential channel 4 (Mus musculus) (UniProt Q9QUQ5); assay: mouse TRPC4 channel activators, dose response, cell-based, HEK293 TRPC4/mu-opioid, Fluo-4 calcium (AID 434937;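 active = primary screen activator hit with a dose response curve and TRPC4 channel activation at any tested dose; inactive = no activation, no dose response, or not a primary hit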)
[8] = target: Short transient receptor potential channel 4 (Mus musculus) (UniProt Q9QUQ5); assay: TRPC4 positive allosteric modulators, dose response, cell-based, HEK293 TRPC4/mu-opioid, Fluo-4 calcium, EC20 DAMGO (AID 434941;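 active = earlier screen potentiator hit that boosts the TRPC4 ion channel at some dose, with a dose response; inactive = no potentiation, no dose response, or not a prior hit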;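 also: calcium entry triggered by an EC20 dose of DAMGO at the co-expressed mu-opioid receptor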)
[9] = target: Short transient receptor potential channel 4 (Mus musculus) (UniProt Q9QUQ5); assay: mouse TRPC4 channel inhibitors, dose response, cell-based, HEK293 TRPC4/mu-opioid, Fluo-4 calcium (AID 434942;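 active = primary screen inhibitor hit that blocks the TRPC4 channel at some tested dose, yielding a dose curve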)
[10] = target: Short transient receptor potential channel 6 (Mus musculus) (UniProt Q61143); assay: inhibition of mouse TRPC6 channel, confirmation, selectivity assay for TRPC4 inhibitor project, cell-based, HEK293, membrane potential dye, duplicate (AID 434948;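 active = active in primary screen and both duplicates, each dropping signal beyond three positive-control SD with fluorescence still positive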); details: HEK293 TRPC6, membrane potential dye fluorescence, at 10 µM; inhibition: hits give high values, stimulated with maximal-effect acetylcholine unless noted; outcome: stimulated with maximal-effect acetylcholine unless noted
[11] = target: Short transient receptor potential channel 6 (Mus musculus) (UniProt Q61143); assay: activation of mouse TRPC6 channel, confirmation, selectivity assay for TRPC4 activator project, cell-based, HEK293, membrane potential dye, duplicate (AID 434950;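 active = membrane potential signal rise above negative control mean plus 3 SD in both duplicates, also active in the earlier TRPC4 screen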;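 as to activation: 0% = buffer only wells and 100% = acetylcholine maximal-effect wells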); details: HEK293 TRPC6, membrane potential fluorescence, at 10 µM; hits give high values
[12] = target: Short transient receptor potential channel 6 (Mus musculus) (UniProt Q61143); assay: TRPC6 potentiation by TRPC4 potentiator hits, confirmation, selectivity assay for TRPC4 potentiator project, HEK293 cells, membrane potential dye, duplicate (AID 434952;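 active = compound raising the membrane signal above positive-control mean plus 3 SD in both repeats, and a primary screen hit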); details: HEK293 TRPC6, membrane potential dye fluorescence, at 10 µM; maximal acetylcholine added after compound unless noted
[13] = target: Short transient receptor potential channel 4 (Mus musculus) (UniProt Q9QUQ5); assay: calcium flux activators in TRPC4/5HT1a cells, counter-screen for TRPC4 activator project, cell-based, second counter screen, HEK293 TRPC4/5HT1a, Fluo-4 (AID 434977;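 active = calcium signal rise above buffer-control mean plus 5 SD in both duplicates, and also a hit in the primary screen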); details: Fluo-4 calcium flux, at 10 µM; hits give high values
[14] = calcium flux inhibitors in TRPC4/5HT1a cells, confirmation, counter-screen for TRPC4 inhibitor project, cell-based, second counter screen, HEK293 TRPC4/5HT1a, Fluo-4 (AID 434978;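 active = primary screen active whose calcium signal fell more than 3 SD beyond the full-serotonin control mean in both duplicate plates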;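 also: serotonin given first at submaximal then at maximal dose after compound preincubation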); details: Fluo-4 calcium flux, at 10 µM; inhibition: hits give high values, serotonin added to trigger calcium flux unless noted; outcome: serotonin added to trigger calcium flux unless noted
[15] = test system: TRPC4 (mouse), co-expressed with 5HT1a in HEK293; assay: calcium flux potentiators in TRPC4/5HT1a cells, confirmation, counter-screen for TRPC4 potentiator project, cell-based, second counter screen, HEK293 TRPC4/5HT1a, Fluo-4 (AID 434979;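 active = signal rise over 3 SD above mean of control wells given weak agonist, in both repeats and first screen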); details: Fluo-4 calcium flux, at 10 µM; outcome: serotonin added at its EC20 dose unless noted; potentiation: hits give high values, serotonin added at its EC20 dose unless noted
[16] = calcium flux activation in mu-opioid HEK293 cells, confirmation, counter-screen for TRPC4 activator project, cell-based, HEK293 mu-opioid receptor line (AID 449723;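 active = hit in primary screen, with calcium signal over 5 SD above buffer well mean in both duplicates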;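 also: counter screen cells carry the mu-opioid receptor alone and lack TRPC4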); details: Fluo-4 calcium fluorescence, at 10 µM; hits give high values
[17] = calcium flux enhancement in mu-opioid HEK293 cells, confirmation, counter-screen for TRPC4 allosteric potentiator project, cell-based, HEK293 mu-opioid receptor line (AID 449724;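 active = calcium signal rise more than 3 SD above the low-dose agonist control mean, in both duplicate plates and the primary screen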); details: Fluo-4 calcium flux, at 10 µM; compound added before EC20 DAMGO stimulus unless noted
[18] = target: Inward rectifier potassium channel 2 (Mus musculus) (UniProt P35561); assay: mouse Kir2.1 channel blockers, retest, confirmation, cell-based, FluxOR thallium flux, duplicate (AID 2032;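 active = Primary-screen hit whose thallium flux fell at least 3 control SD below untreated wells in both duplicates, with normal baseline fluorescence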); details: Kir2.1-expressing cells, FluxOR thallium flux fluorescence, at 10 µM; hits give low values
[19] = nonspecific thallium flux effects in parental HEK293 cells, confirmation, counter-screen for Kir2.1 inhibitor project, cell-based, FluxOR thallium flux, duplicate, single concentration (AID 2105;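 active = dye signal at least 3 control SD above or below untreated wells in both duplicates, raw fluorescence within 3, either direction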); details: FluxOR thallium flux fluorescence, at 10 µM; 0% = unstimulated blank wells
[20] = thallium flux activation in parental CHO cells, counter-screen for KCNQ1 potentiator project (AID 493006;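 active = duplicate-averaged activation above buffer control mean plus 5 SD of those controls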;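 also: fluorescence ratio of max minus min over baseline after K+ and Tl+ depolarization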); details: parental CHO-K1 cells, FluxOR thallium flux, at 10 µM; hits give high values

Short transient receptor potential channel 6 (Mus musculus), sequence (Q61143 whole entry, looked up): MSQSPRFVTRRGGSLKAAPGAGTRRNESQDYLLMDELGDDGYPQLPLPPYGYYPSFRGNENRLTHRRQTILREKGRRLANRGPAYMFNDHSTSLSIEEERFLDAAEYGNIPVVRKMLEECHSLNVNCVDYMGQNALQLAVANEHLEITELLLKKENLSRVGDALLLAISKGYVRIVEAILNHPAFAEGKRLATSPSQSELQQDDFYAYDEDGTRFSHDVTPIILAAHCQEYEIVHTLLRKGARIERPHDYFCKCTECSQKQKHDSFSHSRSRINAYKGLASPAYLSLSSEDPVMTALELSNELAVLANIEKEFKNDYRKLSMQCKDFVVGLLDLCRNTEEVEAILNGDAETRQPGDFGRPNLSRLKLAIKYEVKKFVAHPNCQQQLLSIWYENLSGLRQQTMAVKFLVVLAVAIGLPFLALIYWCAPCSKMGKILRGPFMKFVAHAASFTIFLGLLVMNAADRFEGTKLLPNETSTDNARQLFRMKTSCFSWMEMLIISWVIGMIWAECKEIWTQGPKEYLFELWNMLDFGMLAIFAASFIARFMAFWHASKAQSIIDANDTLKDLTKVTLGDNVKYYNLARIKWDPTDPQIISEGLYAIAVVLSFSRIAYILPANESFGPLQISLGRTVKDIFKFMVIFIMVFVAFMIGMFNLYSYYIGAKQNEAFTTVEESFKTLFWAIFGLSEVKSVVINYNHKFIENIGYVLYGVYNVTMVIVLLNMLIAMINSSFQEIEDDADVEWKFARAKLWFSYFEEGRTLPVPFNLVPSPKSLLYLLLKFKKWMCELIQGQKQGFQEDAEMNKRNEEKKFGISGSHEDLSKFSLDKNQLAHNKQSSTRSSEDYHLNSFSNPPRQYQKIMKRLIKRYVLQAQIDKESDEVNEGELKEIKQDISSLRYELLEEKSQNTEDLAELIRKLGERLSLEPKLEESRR
Short transient receptor potential channel 4 (Mus musculus), sequence (Q9QUQ5 whole entry, looked up): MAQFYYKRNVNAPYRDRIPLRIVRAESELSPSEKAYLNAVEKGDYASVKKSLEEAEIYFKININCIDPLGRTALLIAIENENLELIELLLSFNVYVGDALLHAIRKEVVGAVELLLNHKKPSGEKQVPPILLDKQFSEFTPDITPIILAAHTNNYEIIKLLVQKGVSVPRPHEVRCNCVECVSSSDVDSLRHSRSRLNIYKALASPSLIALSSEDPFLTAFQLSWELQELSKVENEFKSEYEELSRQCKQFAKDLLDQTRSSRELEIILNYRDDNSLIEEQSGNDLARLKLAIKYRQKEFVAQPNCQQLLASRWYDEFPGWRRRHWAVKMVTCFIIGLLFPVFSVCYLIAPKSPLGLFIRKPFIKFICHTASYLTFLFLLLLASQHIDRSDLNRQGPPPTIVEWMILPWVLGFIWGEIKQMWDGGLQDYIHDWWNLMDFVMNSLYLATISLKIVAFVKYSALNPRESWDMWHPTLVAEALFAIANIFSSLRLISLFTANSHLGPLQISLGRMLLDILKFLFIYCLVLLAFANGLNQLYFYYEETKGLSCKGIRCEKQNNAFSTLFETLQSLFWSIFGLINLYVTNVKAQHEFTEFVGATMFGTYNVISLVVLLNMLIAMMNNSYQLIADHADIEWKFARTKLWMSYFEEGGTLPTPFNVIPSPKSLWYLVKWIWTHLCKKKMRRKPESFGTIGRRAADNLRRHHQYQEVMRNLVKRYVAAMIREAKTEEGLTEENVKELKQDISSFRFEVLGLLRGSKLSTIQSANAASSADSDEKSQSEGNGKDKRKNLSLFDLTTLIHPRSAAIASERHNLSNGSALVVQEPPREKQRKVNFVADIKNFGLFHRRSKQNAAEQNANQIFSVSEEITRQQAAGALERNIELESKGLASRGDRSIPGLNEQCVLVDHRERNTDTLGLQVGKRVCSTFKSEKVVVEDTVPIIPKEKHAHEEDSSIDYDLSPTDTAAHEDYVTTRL
Inward rectifier potassium channel 2 (Mus musculus), sequence (P35561 whole entry, looked up): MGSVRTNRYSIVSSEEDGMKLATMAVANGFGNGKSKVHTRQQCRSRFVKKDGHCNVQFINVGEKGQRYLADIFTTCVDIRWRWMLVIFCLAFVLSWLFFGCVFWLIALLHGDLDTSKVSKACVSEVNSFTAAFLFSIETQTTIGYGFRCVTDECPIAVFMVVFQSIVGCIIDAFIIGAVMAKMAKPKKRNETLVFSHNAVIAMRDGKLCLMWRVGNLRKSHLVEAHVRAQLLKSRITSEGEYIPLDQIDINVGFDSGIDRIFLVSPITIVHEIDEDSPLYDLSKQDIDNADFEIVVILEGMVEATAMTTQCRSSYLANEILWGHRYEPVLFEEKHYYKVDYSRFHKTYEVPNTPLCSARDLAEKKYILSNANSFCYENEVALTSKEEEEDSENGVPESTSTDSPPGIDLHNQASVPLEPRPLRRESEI

CCNc1cc(N2CCNCC2)ccc1[N+](=O)[O-]
inactive: outcome [1] | outcome [2] | outcome [5] | outcome [6] | outcome [7] | outcome [8] | outcome [9] | outcome [10] | outcome [11] | outcome [12] | outcome [13] | outcome [14] | outcome [16] | outcome [17]
active: potentiation [3] 35% | potentiation [4] 19% | potentiation [15] 17.7%

COc1cc(-n2c(=S)[nH]c3ccc(C)cc3c2=O)c(Cl)cc1Cl
inactive: outcome [18] | outcome [19]
active: activation [20] 182%

Cc1ccc(-c2nc(N(C)C3CCN(C)CC3)c3ccccc3n2)cc1
active: potentiation [3] 14% | potentiation [4] 24% | potentiation [15] 34.7%
inactive: outcome [1] | outcome [2] | outcome [5] | outcome [6] | outcome [7] | outcome [8] | outcome [9] | outcome [10] | outcome [11] | outcome [12] | outcome [13] | outcome [14] | outcome [16] | outcome [17]

COC(=O)C(Cc1ccc(N(CCCl)CCCl)cc1)N=Cc1ccccc1O (stereo unspecified)
inactive: outcome [1] | outcome [2] | outcome [3] | outcome [4] | outcome [5] | outcome [6] | outcome [7] | outcome [8] | outcome [9] | outcome [10] | outcome [11] | outcome [12] | outcome [13] | outcome [14] | outcome [15] | outcome [16] | outcome [17]

c1ccc2nc(OCCN3CC3)ccc2c1
inactive: outcome [1] | outcome [2] | outcome [3] | outcome [5] | outcome [6] | outcome [7] | outcome [8] | outcome [9] | outcome [10] | outcome [11] | outcome [12] | outcome [13] | outcome [14] | outcome [16] | outcome [17]
active: potentiation [4] 17% | potentiation [15] 16.5%

C=CCOC(=O)C1=C(C)OC(N)=C(C#N)[C@@]12C(=O)N(CC(N)=O)c1ccccc12
inactive: outcome [1] | outcome [2] | outcome [3] | outcome [5] | outcome [6] | outcome [7] | outcome [8] | outcome [9] | outcome [10] | outcome [11] | outcome [12] | outcome [13] | outcome [14] | outcome [16] | outcome [17]
active: potentiation [4] 26% | potentiation [15] 7.13%

Cc1cccc(N=Cc2c(O)n(-c3ccccc3C)c(=O)[nH]c2=O)c1
inactive: outcome [1] | outcome [2] | outcome [3] | outcome [5] | outcome [6] | outcome [7] | outcome [8] | outcome [9] | outcome [10] inactive [setting not given] | outcome [11] | outcome [12] inactive [setting not given] | outcome [13] | outcome [14] inactive [setting not given] | outcome [16] | outcome [17] inactive [setting not given]
active: potentiation [4] 28% | potentiation [15] 32.1% [hits give high values]

Nc1c([N+](=O)[O-])cc(F)c(N2CCNCC2)c1Br
inactive: outcome [1] | outcome [2] | outcome [3] | outcome [4] | outcome [5] | outcome [6] | outcome [7] | outcome [8] | outcome [9] | outcome [10] | outcome [11] | outcome [12] | outcome [13] | outcome [14] | outcome [16] | outcome [17]
active: potentiation [15] 22.5%

Cc1ccc(-c2cc(-c3ccccc3)cc(-c3ccccc3)[n+]2-c2ccccc2)cc1
active: potentiation [4] 18% | potentiation [15] 9.63%
inactive: outcome [1] | outcome [2] | outcome [3] | outcome [5] | outcome [6] | outcome [7] | outcome [8] | outcome [9] | outcome [10] | outcome [11] | outcome [12] | outcome [13] | outcome [14] | outcome [16] | outcome [17]

Cc1ccccc1CN1CCNCC1
inactive: outcome [1] | outcome [2] | outcome [3] | outcome [4] | outcome [5] | outcome [6] | outcome [7] | outcome [8] | outcome [9] | outcome [10] inactive [setting not given] | outcome [11] | outcome [12] inactive [setting not given] | outcome [13] | outcome [14] inactive [setting not given] | outcome [15] inactive [setting not given] | outcome [16] | outcome [17] inactive [setting not given]

CCOc1cccc(=NC2CCCCC2)c2c(C)[nH]c(C)c12
active: Tl flux remaining, % of negative control (hits give low values) [18] 46.5%
inactive: outcome [19]

COC(=O)C1=C(c2cc3ccccc3s2)C[C@@H]2CC[C@H]1N2C(=O)NCCO
active: activation [11] 27%
inactive: outcome [1] | outcome [2] | outcome [3] | outcome [4] | outcome [5] | outcome [6] | outcome [7] | outcome [8] | outcome [9] | outcome [10] | outcome [12] | outcome [13] | outcome [14] | outcome [15] | outcome [16] | outcome [17]

Cc1c(P(=S)(c2ccccc2)c2ccccc2)[n+]2ccccc2n1C
inactive: outcome [1] | outcome [2] | outcome [3] | outcome [4] | outcome [5] | outcome [6] | outcome [7] | outcome [8] | outcome [9] | outcome [10] | outcome [11] | outcome [12] | outcome [13] | outcome [14] | outcome [15] | outcome [16] | outcome [17]

CCNCCNc1ccc([N+](=O)[O-])c2cccnc12
inactive: outcome [1] | outcome [2] | outcome [4] | outcome [5] | outcome [6] | outcome [7] | outcome [8] | outcome [9] | outcome [10] | outcome [11] | outcome [12] | outcome [13] | outcome [14] | outcome [15] | outcome [16] | outcome [17]
active: potentiation [3] 11%

CC(C)CNc1c2c(nc3ccccc13)CCC2
inactive: outcome [1] | outcome [2] | outcome [3] | outcome [4] | outcome [5] | outcome [6] | outcome [7] | outcome [8] | outcome [9] | outcome [10] | outcome [11] | outcome [12] | outcome [13] | outcome [14] | outcome [15] | outcome [16] | outcome [17]

— PubChem BioAssay
